Screening results from PubChem BioAssay.
SRC2 inh – human SRC2 (NCOA2) inhibition; Q15596; HEK293 GAL4-SRC2 luciferase reporter, luminescence; inhibition, % at 9 µM; hit rate 0.17% among 370,000; AID 651957;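 active = inhibition above the mean inhibition of all tested compounds plus 3 SD, set per campaign, cut at about 52% in these data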;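 note: 0% = DMSO treated cells and 100% = cells given Gossypol at 36 µM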
LRH-1 inv ag – NR5A2 inverse agonism in reporter assay | O00482 | HEK293T StAR-luciferase reporter, LRH-1 transfected, 24 h | inhibition, % at 3.6 µM | hit rate 0.13% among 360,000 | AID 602396;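 active = inhibition above the mean inhibition of all tested compounds plus 3 SD, cut at about 73% in these data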;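 note: 0% = DMSO wells and 100% = reporter-only cells lacking LRH-1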
Gli-Sufu antag – antagonists of Gli-Sufu signaling | Sufu-KO-LIGHT fibroblasts, Gli luciferase reporter luminescence | inhibition, % at 5 µM | hit rate 0.74% among 340,000;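 active = inhibition above about 55%, limit read from the data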;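 note: 0% = DMSO-treated cells and 100% = wells with medium but no cells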
SRC1 inh – inhibitors of human steroid receptor coactivator 1 (SRC1); Q15788; inhibition, % at 3.6 µM; hit rate 0.12% among 360,000; HEK293 GAL4-SRC1 luciferase reporter, luminescence;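 active = inhibition above the campaign mean plus 3 SD, with each screening campaign given its own cutoff, cut at about 60% in these data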;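 note: 0% = DMSO treated cells and 100% = gossypol at 36 µM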
NCOA3 inh – inhibits human SRC3 coactivator; inhibition, % at 3.6 µM; hit rate 0.17% among 360,000; HEK293 GAL4-SRC3 luciferase reporter, luminescence; AID 588352; Q9Y6Q9;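 active = inhibition above a per-campaign cutoff, the mean of all compounds plus 3 SD, cut at about 60% in these data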;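 note: 0% = DMSO-treated cells and 100% = gossypol-treated cells at 36 µM; higher means less SRC3-driven luciferase light from the GAL4 reporter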
COUP-TFII inh – inhibitors of human COUP-TFII (NR2F2). hit rate 0.7% among 370,000. P24468. inhibition, % at 8.6 µM. HEK293T NGFI-A luciferase reporter, luminescence;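 active = inhibition above a per-plate cutoff, mean inhibition of test wells between control levels plus 3 SD, cut at about 38% in these data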;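 note: cells cotransfected with COUP-TFII expression vector driving the NGFI-A reporter; 0% = median of COUP-TF2 test wells and 100% = reporter-only cells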
VP16 Luc counter – VP16 inhibition counter-screen for COUP-TFII. shares compounds with COUP-TFII inh. AID 687007. hit rate 25% among 2,500. HEK293 Gal4-VP16 luciferase reporter, luminescence. inhibition, % at 8.5 µM; in the data active = inhibition above about 13%
COUP-TFII conf – confirmation of human COUP-TFII (NR2F2) inhibitors; shares compounds with COUP-TFII inh; HEK293 NGFI-A luciferase reporter, luminescence; inhibition, % at 8.5 µM; hit rate 45% among 2,500; AID 687008;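 active = mean inhibition over three repeats above a set limit taken from the earlier primary screen, cut at about 38% in these data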;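 note: 100% = cells given the luciferase reporter alone without the COUP-TF2 vector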
An asterisk follows results filed as active; / = no result shown. Compounds with a hit are over-represented: about 1.3% of the library has one in this group of screens.

SMILES | SRC2 inh | LRH-1 inv ag | Gli-Sufu antag | SRC1 inh | NCOA3 inh | COUP-TFII inh | VP16 Luc counter | COUP-TFII conf
CCC(C#Cc1ccccc1)NCc1ccc(OC)cc1OC (stereo not drawn) | / | / | / | / | / | 5 | / | /
CCCN1C=CC(=C2C(=O)c3ccccc3C2=O)C=C1 | 85* | 28 | 79* | 47 | 67* | 85* | 73* | 85*
CC(NC(=O)COC(=O)c1ccccc1O)c1ccccc1 (stereo not drawn) | -4 | 8 | / | 0 | 1 | -12 | / | /
N#Cc1c(NC(=O)CSc2ncn[nH]2)sc2c1CCCCC2 | 84* | 53 | 34 | 36 | 49 | 88* | 81* | 79*
Cn1c2ccccc2c(=O)c2cc(C#CC3(O)CCCCC3)ccc21 | 6 | 9 | -2 | 17 | 19 | 45* | -67 | 38*
C=C1C[C@@H]2C[C@@H]2CN(S(=O)(=O)c2ccc(C)cc2)[C@@H]1COCc1ccccc1 | -16 | 19 | / | / | / | 40* | -8 | 6
CCOC(=O)Cc1csc(NC(=O)/C=C/c2cccc(Br)c2)n1 | 16 | 2 | 11 | 14 | 26 | 58* | -7 | 14
CC(=O)NC1=NN(C(C)=O)C(C)(c2ccc3ccccc3c2)S1 (stereo not drawn) | -10 | -13 | 4 | 5 | 17 | 2 | / | /
CC(=O)c1ccc(NS(=O)(=O)c2ccc(C(C)(C)C)cc2)cc1 | -14 | -2 | 18 | -11 | 18 | 14 | / | /
Cc1onc(-c2ccccc2Cl)c1C(=O)Nc1cccc2cccnc12 | -3 | 39 | -3 | -87 | -93 | 43* | 4 | 33
